Only some compounds are listed: those with a hit (about 3.8% of all), similar ones and a draw of the others.
A549 viability – A549 cytotoxicity, counter-screen for Nrf2 inhibitors; A549 ARE-Fluc cells, CellTiter-Fluor viability, 18-24 h; Potency, µM (titrated, usually from 46 µM), without a hit: at the highest dose activity change, negative = cytotoxicity, most hits filed as inhibitors; hit rate 0.16% among 390,000; AID 504648; note: % is set by controls: 0 for no effect and ±100 for the full control effect
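A549 ARE-Fluc cells in 5% FBS OPTI-MEM, 5000 cells/well, rested 2 h then exposed to compounds in concentration-response for 18-24 h at 37 °C. Viability by CellTiter-Fluor fluorescence (Ex 405/Em 525) after 30 min; luciferase luminescence (BugLite, 15 min, RT) read afterwards.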
ATXN viability – viability counter-screen for ATXN expression inhibitors | S2 cells (HEK-293 line with an ATXN2-luciferase reporter) viability, CellTiter-Fluor protease fluorescence, 24 h | Potency, µM (highest dose often 56.7 µM), most hits filed as cytotoxic | hit rate 0.49% among 400,000 | AID 651635; note: nearly all actives have a fitted effect of over 40% in size
ATXN2 expr inh – reduces ATXN2 reporter expression in HEK-293 cells. Potency, µM (top dose mostly 57 µM), inactives show at the highest dose activity change, negative = inhibition, usual class: inhibitors. hit rate 0.72% among 360,000. HEK-293 ATXN2-luciferase reporter, luminescence, 24 h. AID 1745845; note: % is set by controls: 0 for no effect and ±100 for the full control effect; nearly all actives have a fitted effect of over 55% in size
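ATXN2-luciferase reporter cells (luciferase flanked by upstream and downstream ATXN2 gene portions) were treated 24 h at 37 °C with compounds at up to 57 uM. SteadyGlo luminescence gave expression; GF-AFC fluorescence gave viability.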
TGFb SMAD3 inh – inhibitors of TGF-b signaling; HepG2 CAGA-GFP TGF-b/SMAD3 reporter, GFP fluorescence, 18 h; TGF-beta stimulated, 500 pg/mL final; Potency, µM (doses to about 46.1 µM), inactives show top-dose activity, negative = inhibition, hits mostly inhibitors; hit rate 1.2% among 410,000; AID 588855; note: % is set by controls: 0 for no effect and ±100 for the full control effect; nearly all actives have a fitted effect of over 65% in size
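Per well, imaged GFP fluorescence of HEPG2 CAGA-GFP cells gives the signal; cells get compound, then TGF-beta (500 pg/mL final), 18 h at 37 degrees C; %Activity versus -TGF-beta and +DMSO controls.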
Nrf2 inh – inhibitors of Nrf2 signaling; A549 ARE-Fluc reporter, luciferase luminescence, 18-24 h; Potency, µM (doses to about 46 µM), for inactives: at the highest dose activity change, negative = inhibition, most hits filed as inhibitors; hit rate 2.1% among 360,000; AID 504444; note: % is set by controls: 0 for no effect and ±100 for the full control effect; nearly all actives have a fitted effect of over 60% in size
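Quantitative HTS in A549 cells stably bearing an antioxidant response element-firefly luciferase construct. Inhibition of Nrf2-driven transcription was scored by luminescence after 18-24 h of compound exposure at 37 °C.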
HepG2 viability – HepG2 cytotoxicity, counter-screen for TGF-b inhibitors. HepG2 CAGA-GFP viability, ATP luminescence, 18 h. AID 588856. hit rate 0.76% among 410,000. Potency, µM (series often up to 46.1 µM), without a hit: at the top dose activity change, negative = cytotoxicity, most hits filed as cytotoxic
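CellTiter-Glo luminescence gave cytotoxicity after 18 hours at 37 degrees C. The cells were HepG2 CAGA-GFP in 1% FBS DMEM, stimulated with 500 pg/mL TGF-beta after compound addition. %Activity was normalised to no-cell wells (complete cell-killing) and DMSO (no toxicity), and curves were fitted and classified.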
Starred values were filed as active, the others as inactive; i = inactive; ? = inconclusive; · = no result shown. Calls come from the whole dose curve; as a rule, active = well fitted curve in the direction sought with a large enough effect; inconclusive = small, poorly fitted or top-dose-only effect, or another doubt; inactive = no such curve, though single readings can be large; an effect the other way counts as inactive or inconclusive. Potency is the fitted concentration of half-maximal effect.

SMILES | A549 viability | ATXN viability | ATXN2 expr inh | TGFb SMAD3 inh | Nrf2 inh | HepG2 viability
Cc1ccc(-c2csc(N3CCC(NS(=O)(=O)c4ccc5c(c4)OCCO5)CC3)n2)cc1 | ? | i | ? | -14% | 15µM* | -22%
CCSc1ccc2cc(OC)ccc2[n+]1CC | -24% | i | -21% | 5% | 16µM* | -7%
CN(CC(=O)Nc1ccc(Cl)c(C(F)(F)F)c1)C(=O)c1ccc2c(c1)NC(=O)CS2 | -16% | i | -23% | ? | 21µM* | -9%
O=C(NCC(c1cccnc1)N1CCN(c2ccccc2F)CC1)c1ccc(F)cc1 (stereo unspecified) | 1% | ? | -25% | ? | -1% | -26%
CC1=C(C(=O)OCc2ccc3c(c2)OCO3)C(c2ccccc2OCc2ccccc2)NC(=O)N1 (stereo unspecified) | -21% | i | ? | -25% | 13µM* | -3%
Cc1onc(-c2ccccc2)c1C(=O)NNC(=S)NC(=O)c1ccc(Cl)cc1Cl | 1% | i | -17% | ? | ? | 13µM*
Cc1ccc(NS(=O)(=O)c2ccc3c(c2)CCCC(=O)N3)cc1C | 6% | · | · | · | ? | ·
CC(=O)Nc1nc2cc3c(cc2s1)OCO3 | -3% | i | 8% | 5% | ? | -11%
O=C(c1ccc(F)cc1)N1CCN2C(=O)c3ccccc3C12c1ccc(Cl)cc1 (stereo unspecified) | 3% | i | 5% | -4% | -9% | -14%
NC(=S)N/N=C1\CCOc2ccc(Cl)cc21 | 1% | · | · | 8.9µM* | ? | -58%
COc1ccc(Nc2oc(COc3ccc(C)cc3)nc2C#N)cc1 | -6% | · | · | ? | ? | -23%
COc1ccc(C(=O)C=Cc2ccc(OCc3ccccc3)c(OC)c2)cc1OC | · | i | · | 15% | · | -1%
CC(=O)OCC(=O)[C@@]12N=C(C)O[C@H]1C[C@H]1[C@@H]3CCC4=CC(=O)C=C[C@]4(C)[C@@H]3[C@@H](O)C[C@@]12C | · | · | -4% | · | · | ·
CCOC(=O)C(=NCC1CCCO1)NNc1ccccc1Cl (stereo unspecified) | 2% | i | -9% | -5% | -8% | 1.3µM*
O=C(N/N=C/c1c(O)ccc2ccccc12)c1ccc(CO)nc1 | -4% | i | 4µM* | -5% | ? | -23%
O=C1CC(NS(=O)(=O)c2ccc([N+](=O)[O-])cc2)CN1c1cccc(F)c1 (stereo unspecified) | 1% | i | -8% | -2% | -7% | -17%
O=C(O)c1cccc(C(=O)Nc2cccc(NC(=O)C3CCCO3)c2)c1 (stereo unspecified) | 12% | i | ? | 9% | 14% | 0%
CCOc1ccc(-c2nc3c(c(CC)nn3-c3ccccc3)c3cc(OC)c(OC)cc23)cc1 | 0% | i | -1% | 1% | 3% | -5%
O=C(Cc1ccccc1)Nc1sc2c(c1C(=O)Nc1ccc(Cl)cc1)CCOC2 | -2% | · | · | · | -20% | ·
COc1cc(Br)ccc1C1C(C(=O)Nc2ccc(C)cc2C)=C(C)Nc2nnnn21 (stereo unspecified) | -8% | ? | ? | -19% | -24% | -20%
O=C(NCC(c1ccc2c(c1)OCO2)N1CCN(c2ccccc2F)CC1)c1ccccc1F (stereo unspecified) | -17% | ? | -15% | 10µM* | · | -4%
OC(Br)C(O)C(O)N1CCCc2ccccc21 (stereo unspecified) | · | · | · | -22% | · | -10%
Cc1ccc(CN=Cc2[nH]c3ccc(Br)c(Cl)c3c2O)cc1 | -5% | i | -21% | -7% | 4% | 18µM*
CN(C)S(=O)(=O)c1ccc(NC(=O)N2CCN(c3cccc(C(F)(F)F)c3)CC2)cc1 | ? | i | ? | -31% | 23µM* | -45%
CC(NC(=O)C1CCCC1)c1ccc(Br)cc1 (stereo unspecified) | 17% | i | · | 0% | 26µM* | -39%
SMILES | A549 viability | ATXN viability | ATXN2 expr inh | TGFb SMAD3 inh | Nrf2 inh | HepG2 viability
Cc1cc(C)c2c(c1)/C(=C/C(=O)c1ccc(Br)s1)C(=O)N2 | ? | ? | 18µM* | -1% | 9.2µM* | 3%
CNc1ccc(Br)cc(C(=O)/C=C/c2cccc(Cl)c2Cl)c1=O | -1% | ? | ? | ? | 0% | -34%
[O-][n+]1onc2c1CCc1c-2nn(-c2ccccc2Cl)[n+]1[O-] | -3% | ? | 28µM* | ? | ? | -37%
Cc1ccc(NC(=O)/C=C\C(=O)N(c2ccc(C(C)C)cc2)C(C(=O)NCc2ccco2)c2ccc(Cl)cc2)cc1 (stereo unspecified) | ? | · | · | ? | · | -44%
COc1ccc(C(=O)CSc2nc(C(C)(C)C)nc3ccccc23)cc1 | 1% | i | -23% | 20µM* | -6% | -31%
CCOC(=O)c1c(C)nc2sc3c(=O)n(-c4ccc(C(C)=O)cc4)nnc3c2c1-c1ccc(Cl)cc1 | ? | ? | -37% | ? | 18µM* | 1%
Cc1ccc(-c2cc(-c3ccc4c(c3)NC(=O)CO4)nc3c2COc2ccccc2-3)cc1 | -1% | i | 4% | 13% | ? | 4%
COc1ccc(S(=O)(=O)Nc2ccc(O)c3ccccc23)cc1 | -8% | 20µM* | ? | ? | -12% | -100%
Cc1ccc(NC(=O)c2ccc(NCCN)c([N+](=O)[O-])c2)cc1Cl | -7% | i | 8% | ? | 13% | 18µM*
O=S(=O)(c1ccccc1)N1N=C(c2cccs2)CC1c1cccc(O)c1 (stereo unspecified) | -1% | i | 3% | -29% | -19% | -11%
O=c1cc(N2CCCCC2)c(-c2ccccc2)nn1Cc1c(Cl)cccc1Cl | ? | ? | ? | 10µM* | 18µM* | 18µM*
N#Cc1cc2ccccc2nc1N | 10% | i | -11% | ? | 8% | 0.28µM*
COc1ccc(Br)cc1C1NC(c2ccc3c(c2)OCO3)=CC(c2cc(Cl)ccc2O)N1 (stereo unspecified) | -2% | · | · | ? | -15% | 11µM*
Cc1cc(-c2ccc(S(=O)(=O)Nc3ccccc3F)s2)on1 | -1% | · | · | -13% | ? | -9%
